In PubChem BioAssay AID779 (Sanford-Burnham Center for Chemical Genomics, 2007):
Values without a mark were called inactive. No rule for the calls is given here.

Assay: PLAP enzyme activity inhibition – biochemical, colorimetric, counter-screen, dose response (AID 779)
Conditions: colorimetric OD read-out

SMILES | IC50 [µM]
CC(=O)OC1(c2ccc(C)cc2)CN2CCC1c1ccccc12 (stereo not given) | > 50
CCCCOP(=O)(OCCCC)/C(C#N)=C(/C)O | > 50
CN1/C(=C\C=C\C2=[N+](C)c3ccc4ccccc4c3C2(C)C)C(C)(C)c2ccccc21 | > 50
Cc1cc(C=C2C(=O)N(C)C(=S)N(C)C2=O)c(C)n1C1CCCCC1 | > 50
COc1ccc(C(=O)CN2CCOCC2)cc1F | > 50
